Assays:
Experiment in all cases: PBM binding z-score (relative to random genomic background probes); higher = stronger binding; sequences stand for … in GC…GCGATTGACAGCGTAGAATGAAGG
[1] = tested on: FXR:RXRa (NR concentration 270 nM, RXRa partner concentration 90 nM)
Outline: (§1)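 Custom Agilent 4×180K protein-binding microarrays carried double-stranded probes, each with a 34-nt variable region. These regions held direct-repeat seeds, single-nucleotide variants, half-site ablations and random human genomic background sequences. Ligand-free nuclear receptor dimers were incubated on the arrays for 1 h, antibodies against each partner (one per run) detected binding, and scanned fluorescence was regression-normalized. Binding z-scores take the random background probes as reference.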

[2] = tested on: LXRa:RXRa (NR concentration 270 nM, RXRa partner concentration 90 nM)
Outline: as §1

[3] = tested on: LXRa homodimer (NR concentration 270 nM)
Outline: as §1

[4] = tested on: LXRb:RXRa (NR concentration 270 nM, RXRa partner concentration 90 nM)
Outline: as §1

[5] = tested on: LXRb homodimer (NR concentration 270 nM)
Outline: as §1

[6] = tested on: PPARa:RXRa (NR concentration 270 nM, RXRa partner concentration 90 nM)
Outline: as §1

[7] = tested on: PPARg:RXRa (NR concentration 180 nM, RXRa partner concentration 90 nM)
Outline: as §1

[8] = tested on: PPARg:RXRa 270nM:90nM, anti-RXR (NR concentration 270 nM, RXRa partner concentration 90 nM)
Outline: as §1

[9] = tested on: PPARg:RXRa 30nM:10nM, anti-RXR (NR concentration 30 nM, RXRa partner concentration 10 nM)
Outline: as §1

[10] = tested on: PPARg:RXRa 90nM:30nM, anti-RXR (NR concentration 90 nM, RXRa partner concentration 30 nM)
Outline: as §1

[11] = tested on: PPARg:RXRa DBDmut IVT, anti-RXR (DBD mutation: RXRa K156A/R161A, NR concentration 270 nM, RXRa partner concentration 90 nM)
Outline: as §1

[12] = tested on: PPARg:RXRa IVT, anti-PPARg (NR concentration 270 nM, RXRa partner concentration 90 nM)
Outline: as §1

[13] = tested on: PPARg DBDmut:RXRa IVT, anti-PPARg (DBD mutation: PPARg1 K132A/R137A, NR concentration 270 nM, RXRa partner concentration 90 nM)
Outline: as §1

[14] = tested on: PPARg DBDmut IVT, anti-PPARg (DBD mutation: PPARg1 K132A/R137A, NR concentration 270 nM)
Outline: as §1

[15] = tested on: PPARg homodimer (NR concentration 180 nM)
Outline: as §1

[16] = tested on: PXR:RXRa (NR concentration 270 nM, RXRa partner concentration 90 nM)
Outline: as §1

[17] = tested on: PXR homodimer (NR concentration 270 nM)
Outline: as §1

[18] = tested on: RARa:RXR (NR concentration 270 nM, RXRa partner concentration 90 nM)
Outline: as §1

[19] = tested on: RARa homodimer (NR concentration 270 nM)
Outline: as §1

[20] = tested on: RARb:RXRa (NR concentration 270 nM, RXRa partner concentration 90 nM)
Outline: as §1

Row | Sequence | PBM binding z-score [1] | PBM binding z-score [2] | PBM binding z-score [3] | PBM binding z-score [4] | PBM binding z-score [5] | PBM binding z-score [6] | PBM binding z-score [7] | PBM binding z-score [8] | PBM binding z-score [9] | PBM binding z-score [10] | PBM binding z-score [11] | PBM binding z-score [12] | PBM binding z-score [13] | PBM binding z-score [14] | PBM binding z-score [15] | PBM binding z-score [16] | PBM binding z-score [17] | PBM binding z-score [18] | PBM binding z-score [19] | PBM binding z-score [20]
1 | CGTGCTAGGTCAATGGTCAGCTAAAGCAGCTCGC | 3.1 | 2.22 | 0.0909 | 1.37 | -0.184 | 3.03 | 5.04 | 5.55 | 2.98 | 5.12 | 4.64 | 4.42 | 0.168 | -1.05 | 1.65 | 0.869 | -0.615 | 1.59 | -0.282 | 3.77
2 | AGTCAAAGTTCAGGACGAGGTAACGTACAGCACG | 4.02 | 3.94 | 1.42 | 1.7 | 0.128 | 3.3 | 4.64 | 4.76 | 2.19 | 3.73 | -0.265 | 2.01 | 0.413 | 0.297 | 1.59 | 2.95 | 0.808 | 3.01 | 0.256 | 4.18
3 | GCTTGTAGATCAGGGTTAAGAAAGACTAAGCTAA | 0.433 | 0.899 | -0.568 | 0.723 | -0.466 | 1.55 | 0.746 | 1.1 | 0.497 | 0.871 | 0.93 | 0.657 | -0.0573 | -0.809 | 0.18 | 0.366 | -0.121 | 0.69 | -0.311 | 0.352
4 | AGAATGAGGTTATACGTAGATCACGGAAGAAAGT | 2.18 | 2.11 | 0.266 | 1.61 | -0.128 | 3.03 | 1.91 | 2.03 | 0.729 | 1.42 | 4.13 | 2.15 | 1.62 | 1.21 | 0.376 | 1.19 | 0.48 | 1.72 | 0.335 | 1.53
5 | ATTGAAAGGTCGTGAGGTGAGTATACAGAAAGGC | 5.67 | 4.67 | 0.73 | 3.49 | 1.2 | 5.38 | 4.88 | 5.01 | 2.23 | 3.64 | 0.728 | 3.15 | 1.53 | 1.68 | 2.07 | 3.07 | 0.914 | 4.27 | 1.15 | 4.3
6 | CGTCCAAGGTCAAGGTCAGTGAAAGAGACTCGAA | 7.52 | 5.66 | 1.09 | 4.51 | 0.985 | 6.12 | 6.53 | 6.21 | 2.56 | 4.65 | 3.52 | 4.76 | 0.429 | 0.164 | 4.38 | 4.81 | 1.28 | 5.07 | 1.75 | 5.75
7 | TCCAGTTGGTCAAAGGTCACACACTCGAAATGCG | 6.2 | 5.79 | 3.85 | 5.42 | 1.6 | 6.51 | 11 | 9.65 | 9.86 | 10.3 | 3.32 | 6.12 | 2.97 | 1.98 | 5.35 | 6.28 | 2.67 | 7.69 | 3.44 | 5.08

— the supplement of paper PMC6555819
